Experimental findings from paper PMC7862700, “An all-to-all approach to the identification of sequence-specific readers for epigenetic DNA modifications on cytosine” are described below.

Experiment in all cases: DAPPL (digital affinity profiling via proximity ligation, sequencing); 10 mM Tris-HCl pH 7.5, 50 mM NaCl, 1 mM DTT, 4% glycerol, room temperature, 30 min; GST-TFs on glutathione beads, 16-mer random dsDNA library, 0.1% formaldehyde crosslink after washing; high values mean tight binding
One test has as its target T1, FEV (Homo sapiens, UniProt Q99581 1-238).
T1 sequence: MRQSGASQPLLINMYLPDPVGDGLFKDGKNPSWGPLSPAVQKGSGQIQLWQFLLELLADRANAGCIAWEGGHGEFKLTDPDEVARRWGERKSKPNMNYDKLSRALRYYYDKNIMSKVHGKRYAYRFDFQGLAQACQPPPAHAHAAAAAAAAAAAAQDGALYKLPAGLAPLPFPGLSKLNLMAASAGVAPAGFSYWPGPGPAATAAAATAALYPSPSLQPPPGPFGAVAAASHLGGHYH
Particulars: protein: recombinant; tags: N-terminal GST; dsDNA, one strand shown. The gist of the method:
(§1)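 Each value of binding signal is a hexamer's read frequency for a factor divided by the same hexamer's frequency in the tag-only sample. Barcoded, bead-captured GST fusions of human transcription factors made in yeast were pooled with that sample and incubated with 200 nmole of a random double-stranded 16-mer DNA library in Tris/NaCl/DTT/glycerol buffer at room temperature for 30 min. Washing, 0.1% formaldehyde crosslinking, proximity ligation, PCR and Illumina NextSeq500 sequencing followed.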

The target in a further test is ETV5 (Homo sapiens, UniProt P41161 1-510). Conditions: protein: recombinant; tags: N-terminal GST; dsDNA, one strand shown. The gist of the method:
as §1

The target in the next test is HSF1 (Homo sapiens, UniProt Q00613 1-529). Conditions: protein: recombinant; tags: N-terminal GST; chain copies: 3; dsDNA, one strand shown. Summed up: as §1
Sequence of HSF1 (Q00613 whole entry): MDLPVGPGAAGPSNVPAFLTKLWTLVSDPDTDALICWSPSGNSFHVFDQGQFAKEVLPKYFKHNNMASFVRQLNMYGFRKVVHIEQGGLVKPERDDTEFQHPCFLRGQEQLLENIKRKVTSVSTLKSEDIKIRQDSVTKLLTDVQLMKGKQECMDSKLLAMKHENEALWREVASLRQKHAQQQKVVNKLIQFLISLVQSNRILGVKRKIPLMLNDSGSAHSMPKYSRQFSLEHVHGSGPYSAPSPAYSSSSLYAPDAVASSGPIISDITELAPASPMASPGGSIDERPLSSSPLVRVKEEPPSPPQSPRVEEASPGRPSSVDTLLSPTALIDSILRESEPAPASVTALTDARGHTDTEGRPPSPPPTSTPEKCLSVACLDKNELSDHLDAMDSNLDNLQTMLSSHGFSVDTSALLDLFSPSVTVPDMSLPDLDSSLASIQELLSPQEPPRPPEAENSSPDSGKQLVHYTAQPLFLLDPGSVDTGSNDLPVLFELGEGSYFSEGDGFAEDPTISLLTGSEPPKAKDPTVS
A further test addresses T2, SPIC (Homo sapiens, UniProt Q8N5J4 1-248).
T2 sequence: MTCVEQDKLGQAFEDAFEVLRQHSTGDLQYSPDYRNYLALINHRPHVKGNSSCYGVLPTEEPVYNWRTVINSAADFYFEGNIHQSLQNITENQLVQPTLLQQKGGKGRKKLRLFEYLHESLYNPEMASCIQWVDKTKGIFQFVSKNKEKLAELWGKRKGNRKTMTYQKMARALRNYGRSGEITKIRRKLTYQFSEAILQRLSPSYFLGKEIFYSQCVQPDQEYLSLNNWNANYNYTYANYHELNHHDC
Particulars: protein: recombinant; tags: N-terminal GST; dsDNA, one strand shown. The gist of the method:
as §1

Another test addresses ELF4 (Homo sapiens, UniProt Q99607 1-663). Conditions: protein: recombinant; tags: N-terminal GST; dsDNA, one strand shown. Summed up: as §1
In another test the target is T3, ELK4 (Homo sapiens, UniProt P28324-2 1-405).
T3 sequence: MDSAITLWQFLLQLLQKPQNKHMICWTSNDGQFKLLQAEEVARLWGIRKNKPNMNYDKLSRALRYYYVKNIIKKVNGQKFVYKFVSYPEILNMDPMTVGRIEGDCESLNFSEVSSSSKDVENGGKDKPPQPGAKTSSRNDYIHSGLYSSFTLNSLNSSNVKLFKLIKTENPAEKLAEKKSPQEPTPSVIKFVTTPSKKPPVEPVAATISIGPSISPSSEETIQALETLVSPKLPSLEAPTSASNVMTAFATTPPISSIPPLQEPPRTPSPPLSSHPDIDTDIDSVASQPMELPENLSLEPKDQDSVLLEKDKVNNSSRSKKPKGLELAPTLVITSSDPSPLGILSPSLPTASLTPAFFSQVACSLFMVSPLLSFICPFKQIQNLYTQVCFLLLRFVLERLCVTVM
Conditions: protein: recombinant; tags: N-terminal GST; dsDNA, one strand shown. The gist of the method:
as §1

Another test deals with T4, ETV2 (Homo sapiens, UniProt O00321 1-342).
T4 sequence: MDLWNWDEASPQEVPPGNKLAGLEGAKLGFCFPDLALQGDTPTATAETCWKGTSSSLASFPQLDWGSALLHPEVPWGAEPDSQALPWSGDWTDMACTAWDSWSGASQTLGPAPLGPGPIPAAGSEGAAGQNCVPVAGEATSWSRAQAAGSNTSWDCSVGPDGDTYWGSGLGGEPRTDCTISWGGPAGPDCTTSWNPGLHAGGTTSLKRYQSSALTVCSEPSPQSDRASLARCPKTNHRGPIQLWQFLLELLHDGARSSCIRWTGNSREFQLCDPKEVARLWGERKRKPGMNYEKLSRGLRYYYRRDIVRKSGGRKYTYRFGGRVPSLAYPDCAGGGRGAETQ
Conditions: protein: recombinant; tags: N-terminal GST; dsDNA, one strand shown. Summed up: as §1

The target of another test is T5, ELF3 (Homo sapiens, UniProt P78545 1-371).
T5 sequence: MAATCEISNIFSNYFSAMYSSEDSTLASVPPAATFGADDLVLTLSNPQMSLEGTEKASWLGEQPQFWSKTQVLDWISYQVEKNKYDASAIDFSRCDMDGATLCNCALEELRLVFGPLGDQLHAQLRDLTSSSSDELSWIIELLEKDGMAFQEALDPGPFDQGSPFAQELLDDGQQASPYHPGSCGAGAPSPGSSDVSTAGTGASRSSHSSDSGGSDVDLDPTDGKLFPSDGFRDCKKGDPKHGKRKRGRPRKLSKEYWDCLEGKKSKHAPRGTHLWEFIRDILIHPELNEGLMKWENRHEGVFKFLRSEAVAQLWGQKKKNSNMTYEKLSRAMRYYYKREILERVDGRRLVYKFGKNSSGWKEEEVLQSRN
Conditions: protein: recombinant; tags: N-terminal GST; dsDNA, one strand shown. The gist of the method: as §1

The target of another test is CRX (Homo sapiens, UniProt O43186 1-299). Particulars: protein: recombinant; tags: N-terminal GST; dsDNA, one strand shown. The gist of the method:
as §1

The next test concerns the target ETV1 (Homo sapiens, UniProt P50549 1-477). Conditions: protein: recombinant; tags: N-terminal GST; dsDNA, one strand shown. The gist of the method: as §1
The target in the next test is T6, ERF (Homo sapiens, UniProt P50548 1-548).
T6 sequence: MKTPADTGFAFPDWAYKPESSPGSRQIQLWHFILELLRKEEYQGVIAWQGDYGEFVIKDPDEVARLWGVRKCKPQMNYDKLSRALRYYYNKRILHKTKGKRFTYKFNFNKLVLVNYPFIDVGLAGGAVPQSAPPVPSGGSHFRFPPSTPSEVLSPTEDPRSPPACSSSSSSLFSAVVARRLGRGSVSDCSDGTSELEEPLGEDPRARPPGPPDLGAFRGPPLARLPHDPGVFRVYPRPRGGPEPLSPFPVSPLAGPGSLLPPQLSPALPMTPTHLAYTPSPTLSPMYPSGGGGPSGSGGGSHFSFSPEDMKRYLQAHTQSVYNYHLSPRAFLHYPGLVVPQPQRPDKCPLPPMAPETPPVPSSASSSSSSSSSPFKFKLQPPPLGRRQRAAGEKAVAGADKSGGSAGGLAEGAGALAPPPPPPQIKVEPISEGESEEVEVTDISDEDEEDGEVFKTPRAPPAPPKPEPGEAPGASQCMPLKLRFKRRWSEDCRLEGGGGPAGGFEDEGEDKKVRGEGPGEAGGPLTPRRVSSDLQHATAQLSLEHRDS
Conditions: protein: recombinant; tags: N-terminal GST; dsDNA, one strand shown. Summed up:
as §1

In a further test the target is T7, ETV3L (Homo sapiens, UniProt Q6ZN32 1-361).
T7 sequence: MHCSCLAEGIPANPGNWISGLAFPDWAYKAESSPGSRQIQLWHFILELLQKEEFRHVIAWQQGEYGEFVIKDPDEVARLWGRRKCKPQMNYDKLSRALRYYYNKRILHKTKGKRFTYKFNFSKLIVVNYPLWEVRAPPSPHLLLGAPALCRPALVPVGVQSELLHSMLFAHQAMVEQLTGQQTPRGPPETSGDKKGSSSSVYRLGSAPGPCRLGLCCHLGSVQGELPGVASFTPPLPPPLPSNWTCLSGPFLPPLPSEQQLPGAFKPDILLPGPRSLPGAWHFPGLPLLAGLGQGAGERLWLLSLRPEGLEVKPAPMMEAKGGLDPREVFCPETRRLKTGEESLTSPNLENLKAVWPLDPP
Particulars: protein: recombinant; tags: N-terminal GST; dsDNA, one strand shown. The gist of the method:
as §1

In a further test the target is T8, ETS2 (Homo sapiens, UniProt P15036 1-469).
T8 sequence: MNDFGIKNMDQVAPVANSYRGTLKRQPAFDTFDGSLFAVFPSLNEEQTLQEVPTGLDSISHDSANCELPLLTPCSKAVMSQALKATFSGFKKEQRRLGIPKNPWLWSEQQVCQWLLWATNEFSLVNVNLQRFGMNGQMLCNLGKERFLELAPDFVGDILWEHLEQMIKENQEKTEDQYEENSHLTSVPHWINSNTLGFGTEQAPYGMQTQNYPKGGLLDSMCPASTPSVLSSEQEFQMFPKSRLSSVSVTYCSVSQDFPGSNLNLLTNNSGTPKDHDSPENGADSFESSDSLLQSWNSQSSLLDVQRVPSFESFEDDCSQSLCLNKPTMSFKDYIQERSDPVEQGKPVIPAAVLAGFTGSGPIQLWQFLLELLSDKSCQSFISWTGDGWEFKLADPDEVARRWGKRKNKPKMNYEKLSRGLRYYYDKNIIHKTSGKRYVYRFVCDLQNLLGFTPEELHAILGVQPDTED
Conditions: protein: recombinant; tags: N-terminal GST; dsDNA, one strand shown. Summed up: as §1

The next test has as its target T9, SPDEF (Homo sapiens, UniProt O95238 1-335).
T9 sequence: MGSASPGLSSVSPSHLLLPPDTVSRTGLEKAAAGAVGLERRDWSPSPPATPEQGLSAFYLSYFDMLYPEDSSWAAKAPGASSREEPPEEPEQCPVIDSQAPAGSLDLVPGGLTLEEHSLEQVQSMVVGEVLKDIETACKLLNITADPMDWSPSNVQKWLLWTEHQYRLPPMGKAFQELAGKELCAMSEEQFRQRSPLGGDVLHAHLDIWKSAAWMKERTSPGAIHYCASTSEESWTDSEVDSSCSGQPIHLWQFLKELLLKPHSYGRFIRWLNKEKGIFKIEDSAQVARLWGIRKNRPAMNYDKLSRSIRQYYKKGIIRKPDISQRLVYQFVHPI
Particulars: protein: recombinant; tags: N-terminal GST; dsDNA, one strand shown. The gist of the method: as §1

A further test addresses T10, ETV7 (Homo sapiens, UniProt Q9Y603 1-341).
T10 sequence: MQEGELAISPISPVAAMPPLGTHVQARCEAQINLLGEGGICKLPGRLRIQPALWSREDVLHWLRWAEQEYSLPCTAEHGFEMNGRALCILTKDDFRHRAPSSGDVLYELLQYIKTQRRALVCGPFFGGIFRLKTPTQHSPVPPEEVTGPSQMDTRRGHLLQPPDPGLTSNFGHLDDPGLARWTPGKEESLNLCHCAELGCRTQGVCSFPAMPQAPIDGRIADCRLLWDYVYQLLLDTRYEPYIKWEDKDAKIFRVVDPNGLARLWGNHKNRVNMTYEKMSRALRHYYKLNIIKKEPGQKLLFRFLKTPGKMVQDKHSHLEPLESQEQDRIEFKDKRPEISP
Conditions: protein: recombinant; tags: N-terminal GST; dsDNA, one strand shown. Summed up:
as §1

In the next test the target is T11, ELF5 (Homo sapiens, UniProt Q9UKW6-2 1-255).
T11 sequence: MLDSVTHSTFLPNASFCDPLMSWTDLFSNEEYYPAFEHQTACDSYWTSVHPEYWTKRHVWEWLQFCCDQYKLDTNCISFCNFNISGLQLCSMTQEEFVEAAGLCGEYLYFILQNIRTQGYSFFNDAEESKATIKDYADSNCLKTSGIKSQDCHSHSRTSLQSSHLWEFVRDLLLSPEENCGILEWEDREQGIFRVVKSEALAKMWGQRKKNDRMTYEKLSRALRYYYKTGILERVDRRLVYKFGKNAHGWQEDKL
Particulars: protein: recombinant; tags: N-terminal GST; dsDNA, one strand shown. The gist of the method: as §1

In the next test the target is T12, ETV3 (Homo sapiens, UniProt P41162-2 1-143).
T12 sequence: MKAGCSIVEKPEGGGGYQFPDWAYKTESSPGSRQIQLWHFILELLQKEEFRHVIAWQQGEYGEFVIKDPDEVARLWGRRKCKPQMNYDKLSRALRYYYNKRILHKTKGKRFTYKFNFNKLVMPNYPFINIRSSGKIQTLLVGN
Conditions: protein: recombinant; tags: N-terminal GST; dsDNA, one strand shown. The gist of the method:
as §1

The target of a further test is ETV6 (Homo sapiens, UniProt P41212 1-452). Conditions: protein: recombinant; tags: N-terminal GST; dsDNA, one strand shown. Summed up: as §1
Sequence of ETV6 (P41212 whole entry): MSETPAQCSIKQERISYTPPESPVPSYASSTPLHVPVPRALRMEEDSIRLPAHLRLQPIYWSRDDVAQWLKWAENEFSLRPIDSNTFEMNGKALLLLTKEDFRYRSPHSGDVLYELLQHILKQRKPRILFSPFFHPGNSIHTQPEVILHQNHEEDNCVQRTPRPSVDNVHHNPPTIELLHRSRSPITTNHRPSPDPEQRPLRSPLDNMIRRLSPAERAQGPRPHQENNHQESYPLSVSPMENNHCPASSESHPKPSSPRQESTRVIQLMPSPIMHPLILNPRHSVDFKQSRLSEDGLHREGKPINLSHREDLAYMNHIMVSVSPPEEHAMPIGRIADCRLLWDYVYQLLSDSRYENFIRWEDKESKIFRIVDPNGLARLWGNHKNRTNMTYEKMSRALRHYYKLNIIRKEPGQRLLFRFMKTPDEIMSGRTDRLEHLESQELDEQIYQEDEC

Sequence of ETV5 (P41161 whole entry): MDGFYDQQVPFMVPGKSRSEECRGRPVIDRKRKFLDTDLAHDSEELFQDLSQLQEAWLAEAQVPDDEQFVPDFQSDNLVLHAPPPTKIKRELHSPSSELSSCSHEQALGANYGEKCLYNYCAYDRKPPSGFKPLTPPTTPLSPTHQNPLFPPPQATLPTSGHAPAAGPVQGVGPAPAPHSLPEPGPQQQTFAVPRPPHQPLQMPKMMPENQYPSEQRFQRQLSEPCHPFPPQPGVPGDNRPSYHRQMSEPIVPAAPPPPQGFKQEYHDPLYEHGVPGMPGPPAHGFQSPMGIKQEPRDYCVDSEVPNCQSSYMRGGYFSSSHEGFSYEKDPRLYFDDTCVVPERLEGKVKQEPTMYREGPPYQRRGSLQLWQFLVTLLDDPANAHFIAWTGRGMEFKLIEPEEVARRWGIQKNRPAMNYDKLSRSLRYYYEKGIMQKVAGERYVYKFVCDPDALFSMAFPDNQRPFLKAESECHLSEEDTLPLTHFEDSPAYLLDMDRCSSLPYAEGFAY
Sequence of CRX (O43186 whole entry): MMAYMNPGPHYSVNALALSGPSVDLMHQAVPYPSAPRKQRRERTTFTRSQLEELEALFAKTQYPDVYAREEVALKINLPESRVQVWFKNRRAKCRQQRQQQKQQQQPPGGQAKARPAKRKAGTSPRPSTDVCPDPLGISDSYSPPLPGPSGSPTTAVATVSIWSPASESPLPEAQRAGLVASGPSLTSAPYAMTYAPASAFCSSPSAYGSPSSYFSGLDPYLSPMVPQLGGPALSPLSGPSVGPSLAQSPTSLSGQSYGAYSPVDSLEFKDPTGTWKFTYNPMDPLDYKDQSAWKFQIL
Sequence of ELF4 (Q99607 whole entry): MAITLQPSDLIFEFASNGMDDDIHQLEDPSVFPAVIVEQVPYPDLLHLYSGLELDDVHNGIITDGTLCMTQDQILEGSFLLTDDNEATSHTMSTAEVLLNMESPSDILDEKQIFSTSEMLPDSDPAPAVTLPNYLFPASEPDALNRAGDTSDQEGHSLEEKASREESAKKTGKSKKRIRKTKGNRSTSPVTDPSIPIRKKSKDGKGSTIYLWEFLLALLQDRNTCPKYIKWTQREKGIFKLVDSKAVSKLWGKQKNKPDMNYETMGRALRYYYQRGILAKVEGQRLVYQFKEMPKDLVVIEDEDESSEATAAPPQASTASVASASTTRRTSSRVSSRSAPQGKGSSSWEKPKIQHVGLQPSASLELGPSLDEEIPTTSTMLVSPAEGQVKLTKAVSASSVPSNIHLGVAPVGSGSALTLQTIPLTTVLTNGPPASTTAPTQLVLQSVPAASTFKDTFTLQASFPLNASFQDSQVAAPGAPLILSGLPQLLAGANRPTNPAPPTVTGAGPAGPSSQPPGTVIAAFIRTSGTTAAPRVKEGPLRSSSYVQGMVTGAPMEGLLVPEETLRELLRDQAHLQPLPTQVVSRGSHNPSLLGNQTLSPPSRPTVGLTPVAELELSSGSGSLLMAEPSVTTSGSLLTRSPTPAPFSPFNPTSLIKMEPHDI
Sequence of ETV1 (P50549 whole entry): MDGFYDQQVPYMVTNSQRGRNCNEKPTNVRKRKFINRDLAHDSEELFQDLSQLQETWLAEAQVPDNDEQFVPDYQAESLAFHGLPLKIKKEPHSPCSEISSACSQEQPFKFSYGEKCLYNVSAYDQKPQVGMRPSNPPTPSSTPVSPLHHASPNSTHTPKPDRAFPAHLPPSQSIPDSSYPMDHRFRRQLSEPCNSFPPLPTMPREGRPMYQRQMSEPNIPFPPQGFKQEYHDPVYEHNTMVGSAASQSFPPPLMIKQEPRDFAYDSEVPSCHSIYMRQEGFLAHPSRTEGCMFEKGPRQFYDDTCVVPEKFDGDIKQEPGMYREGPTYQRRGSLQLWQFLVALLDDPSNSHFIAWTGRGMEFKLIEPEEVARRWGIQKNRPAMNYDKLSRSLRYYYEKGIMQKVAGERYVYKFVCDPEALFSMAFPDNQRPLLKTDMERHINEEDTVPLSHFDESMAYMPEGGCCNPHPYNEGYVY

For the sequence GTAAAC, the binding signal in the test with FEV was 1.17 fold enrichment (6-mer frequency, TF over GST control); in the test with ETV5, 1.18 fold enrichment (6-mer frequency, TF over GST control); with HSF1, 1.03 fold enrichment (6-mer frequency, TF over GST control); with SPIC, 1.23 fold enrichment (6-mer frequency, TF over GST control); with ELF4, 1.23 fold enrichment (6-mer frequency, TF over GST control); with ELK4, 1.27 fold enrichment (6-mer frequency, TF over GST control). Besides, the binding signal with ETV2 was 1.15 fold enrichment (6-mer frequency, TF over GST control); in the test with ELF3, 1.38 fold enrichment (6-mer frequency, TF over GST control); in the test with CRX, 1.07 fold enrichment (6-mer frequency, TF over GST control); with ETV1, 1.22 fold enrichment (6-mer frequency, TF over GST control); with ERF, 1.27 fold enrichment (6-mer frequency, TF over GST control); with ETV3L, 1.18 fold enrichment (6-mer frequency, TF over GST control). The binding signal with ETS2 was 1.28 fold enrichment (6-mer frequency, TF over GST control); with SPDEF it was 1.17 fold enrichment (6-mer frequency, TF over GST control); with ETV7 it was 1.18 fold enrichment (6-mer frequency, TF over GST control); with ELF5, 1.22 fold enrichment (6-mer frequency, TF over GST control); with ETV3, 1.3 fold enrichment (6-mer frequency, TF over GST control); with ETV6, 1.21 fold enrichment (6-mer frequency, TF over GST control).
